PubChem BioAssay (Tox21)
Inconclusive results are not listed. Active and inactive are the calls of the source. Calls follow the shape of the dose curve; as a rule, active = well fitted curve in the direction sought with a large enough effect in the repeat runs; inconclusive = weak or mixed curves; inactive = no such curve, though single readings can be large; an effect the other way counts as inactive or inconclusive.

Legend:
[1] = biological target: Cytochrome P450 2C19 (Homo sapiens) (UniProt P33261); assay: Cytochrome P450 Family 2 Subfamily C Member 19 (CYP2C19) small molecule antagonists: luciferase reporter qHTS assay (AID 1671197); also: nearly all actives have a fitted effect of over 65% in size
Summary of the method: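 Compounds were tested on CYP2C19 activity via proluciferin conversion to luciferin. The 37C, 1 h reaction followed NADPH addition; detection reagent stopped it.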

[2] = biological target: Cytochrome P450 2C9 (Homo sapiens) (UniProt P11712); assay: Cytochrome P450 Family 2 Subfamily C Member 9 (CYP2C9) small molecule antagonists: luciferase reporter qHTS assay (AID 1671198); also: nearly all actives have a fitted effect of over 50% in size
Summary of the method: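 CYP2C9 activity was measured with a P450-Glo proluciferin substrate. Enzyme–substrate mix was held with compound for 10 min at room temperature, then NADPH regeneration solution was added for 1 h at 37C. Luciferin product was read as luminescence.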

[3] = biological target: Cytochrome P450 1A2 (Homo sapiens) (UniProt P05177); assay: Cytochrome P450 Family 1 Subfamily A Member 2 (CYP1A2) small molecule antagonists: luciferase reporter qHTS assay (AID 1671199); also: nearly all actives have a fitted effect of over 50% in size
Summary of the method: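 Quantitative high-throughput format using the P450-Glo CYP1A2 system. Reaction initiated by NADPH regeneration solution, 1 h at room temperature, then stopped with detection reagent; luminescence measured 20 min later.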

[4] = biological target: Voltage-gated inwardly rectifying potassium channel KCNH2 (Homo sapiens) (UniProt Q12809); assay: Human Ether-a-go-go-Related Gene (hERG) channel small molecule antagonists: fluorescence cell-based qHTS assay (AID 1671200); also: nearly all actives have a fitted effect of over 50% in size
Summary of the method: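 Kinetic two-minute fluorescence traces, sampled at 1 s, were collected following thallium stimulus of U2OS cells (1000 per well) that had been cultured overnight at 37 C and loaded with FluxOR II.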

[5] = biological target: Cytochrome P450 3A4 (Homo sapiens) (UniProt P08684); assay: Cytochrome P450 Family 3 Subfamily A Member 4 (CYP3A4) small molecule antagonists: luciferase reporter qHTS assay (AID 1671201); also: nearly all actives have a fitted effect of over 50% in size
Summary of the method: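 Proluciferin-to-luciferin conversion by CYP3A4, NADPH-regenerated, 1 h RT; luminescence read as RLU. Ketoconazole as control.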

Measured: Potency
Potency is read from the fitted curve at half-maximal effect.

Chain of Cytochrome P450 2C9 (Homo sapiens) (P11712 whole entry, looked up): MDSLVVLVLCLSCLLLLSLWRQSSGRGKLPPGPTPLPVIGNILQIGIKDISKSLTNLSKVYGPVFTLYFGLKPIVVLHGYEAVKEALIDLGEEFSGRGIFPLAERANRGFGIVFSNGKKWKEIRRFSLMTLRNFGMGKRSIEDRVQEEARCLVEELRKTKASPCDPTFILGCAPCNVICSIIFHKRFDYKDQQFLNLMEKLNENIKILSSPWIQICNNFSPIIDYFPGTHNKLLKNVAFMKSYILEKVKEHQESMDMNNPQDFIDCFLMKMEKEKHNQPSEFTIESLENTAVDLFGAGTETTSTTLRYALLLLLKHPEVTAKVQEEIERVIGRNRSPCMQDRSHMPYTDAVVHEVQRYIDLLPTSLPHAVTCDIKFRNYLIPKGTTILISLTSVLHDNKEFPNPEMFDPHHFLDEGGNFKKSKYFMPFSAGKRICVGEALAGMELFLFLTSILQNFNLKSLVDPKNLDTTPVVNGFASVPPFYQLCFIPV
Chain of Cytochrome P450 1A2 (Homo sapiens) (P05177 whole entry, looked up): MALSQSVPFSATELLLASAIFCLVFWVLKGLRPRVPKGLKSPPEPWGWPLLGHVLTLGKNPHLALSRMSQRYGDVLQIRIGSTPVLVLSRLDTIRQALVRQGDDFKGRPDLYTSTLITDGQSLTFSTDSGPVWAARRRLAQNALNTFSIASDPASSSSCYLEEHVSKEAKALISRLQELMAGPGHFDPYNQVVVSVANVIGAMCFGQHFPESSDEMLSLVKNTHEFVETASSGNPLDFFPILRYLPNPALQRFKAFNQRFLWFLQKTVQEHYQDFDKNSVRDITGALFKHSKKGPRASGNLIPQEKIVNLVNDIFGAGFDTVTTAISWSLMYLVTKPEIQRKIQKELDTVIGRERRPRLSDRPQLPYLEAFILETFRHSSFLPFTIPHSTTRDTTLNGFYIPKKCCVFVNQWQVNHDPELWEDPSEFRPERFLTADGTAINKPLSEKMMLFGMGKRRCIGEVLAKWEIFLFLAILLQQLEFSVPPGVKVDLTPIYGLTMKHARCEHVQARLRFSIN
Chain of Voltage-gated inwardly rectifying potassium channel KCNH2 (Homo sapiens) (Q12809 whole entry, looked up): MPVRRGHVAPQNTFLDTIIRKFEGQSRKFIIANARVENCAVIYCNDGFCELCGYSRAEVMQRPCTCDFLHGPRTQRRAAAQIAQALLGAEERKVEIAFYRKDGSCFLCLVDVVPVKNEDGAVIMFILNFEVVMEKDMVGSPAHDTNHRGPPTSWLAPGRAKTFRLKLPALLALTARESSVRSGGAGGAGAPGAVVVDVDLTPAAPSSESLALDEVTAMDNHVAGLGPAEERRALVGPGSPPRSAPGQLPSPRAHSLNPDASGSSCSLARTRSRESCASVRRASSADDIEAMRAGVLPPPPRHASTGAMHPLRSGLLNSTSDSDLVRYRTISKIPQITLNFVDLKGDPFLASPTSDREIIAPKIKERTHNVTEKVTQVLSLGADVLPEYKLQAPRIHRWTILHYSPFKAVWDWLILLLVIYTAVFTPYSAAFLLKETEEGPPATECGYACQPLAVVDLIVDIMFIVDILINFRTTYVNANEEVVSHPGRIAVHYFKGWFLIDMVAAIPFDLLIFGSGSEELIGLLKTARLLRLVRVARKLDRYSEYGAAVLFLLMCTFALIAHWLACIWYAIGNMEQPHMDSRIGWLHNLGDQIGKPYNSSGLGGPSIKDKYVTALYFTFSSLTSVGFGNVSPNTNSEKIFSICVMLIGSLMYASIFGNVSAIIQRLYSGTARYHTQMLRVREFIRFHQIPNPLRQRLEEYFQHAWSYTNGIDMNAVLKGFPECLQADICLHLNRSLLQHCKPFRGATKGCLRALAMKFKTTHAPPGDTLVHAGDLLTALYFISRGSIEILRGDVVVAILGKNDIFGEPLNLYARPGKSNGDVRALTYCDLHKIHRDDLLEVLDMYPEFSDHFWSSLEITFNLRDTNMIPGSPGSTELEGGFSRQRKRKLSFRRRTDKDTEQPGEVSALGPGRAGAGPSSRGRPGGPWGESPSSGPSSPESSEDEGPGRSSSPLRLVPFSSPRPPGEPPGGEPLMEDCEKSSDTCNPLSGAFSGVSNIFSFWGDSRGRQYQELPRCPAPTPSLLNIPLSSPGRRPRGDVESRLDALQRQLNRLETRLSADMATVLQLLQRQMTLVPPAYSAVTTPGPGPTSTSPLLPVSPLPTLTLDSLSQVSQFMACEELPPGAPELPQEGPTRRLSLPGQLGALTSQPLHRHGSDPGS
Chain of Cytochrome P450 3A4 (Homo sapiens) (P08684 whole entry, looked up): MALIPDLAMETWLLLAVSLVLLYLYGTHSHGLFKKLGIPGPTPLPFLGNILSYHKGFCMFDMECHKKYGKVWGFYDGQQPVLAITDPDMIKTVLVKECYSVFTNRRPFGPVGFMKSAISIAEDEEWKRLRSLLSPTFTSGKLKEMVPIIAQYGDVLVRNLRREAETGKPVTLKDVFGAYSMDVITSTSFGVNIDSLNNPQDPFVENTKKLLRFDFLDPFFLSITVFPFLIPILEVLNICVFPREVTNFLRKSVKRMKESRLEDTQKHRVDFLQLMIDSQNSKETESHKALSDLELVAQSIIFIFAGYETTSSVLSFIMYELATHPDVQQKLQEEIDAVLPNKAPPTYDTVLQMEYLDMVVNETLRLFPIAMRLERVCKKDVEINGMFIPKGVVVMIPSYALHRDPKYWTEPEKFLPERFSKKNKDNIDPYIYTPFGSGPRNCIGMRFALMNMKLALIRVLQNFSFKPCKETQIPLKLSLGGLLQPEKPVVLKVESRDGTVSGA
Chain of Cytochrome P450 2C19 (Homo sapiens) (P33261 whole entry, looked up): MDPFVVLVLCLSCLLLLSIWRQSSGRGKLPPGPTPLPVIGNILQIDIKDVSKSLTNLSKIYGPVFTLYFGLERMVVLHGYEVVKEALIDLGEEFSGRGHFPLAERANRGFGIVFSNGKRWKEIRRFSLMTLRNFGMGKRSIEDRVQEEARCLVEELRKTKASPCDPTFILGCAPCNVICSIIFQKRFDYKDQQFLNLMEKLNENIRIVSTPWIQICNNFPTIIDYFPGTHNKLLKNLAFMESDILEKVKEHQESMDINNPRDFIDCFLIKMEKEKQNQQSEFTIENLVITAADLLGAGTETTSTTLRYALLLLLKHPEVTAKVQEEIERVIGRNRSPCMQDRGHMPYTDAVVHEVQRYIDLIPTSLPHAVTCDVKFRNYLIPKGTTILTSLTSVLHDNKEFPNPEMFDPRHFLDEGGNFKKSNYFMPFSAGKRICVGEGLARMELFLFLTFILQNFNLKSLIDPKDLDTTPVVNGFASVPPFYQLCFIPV

COc1ccc2[nH]c(S(=O)Cc3ncc(C)c(OC)c3C)nc2n1 (stereo unspecified)
inactive: [4]
active: [1] 34.7 µM | [2] 17.4 µM | [3] 24.5 µM

CCOC(=O)CC(C)C
inactive: [1] | [2] | [3] | [4] | [5]

CCCCCc1ccc(N)cc1
active: [1] 6.33 µM | [2] 28.3 µM | [3] 28.3 µM | [5] 31.7 µM
inactive: [4]

Nc1ccc(C(=O)Nc2ccccc2N)cc1
inactive: [1] | [2] | [3] | [4] | [5]

NC(=S)N/N=C/c1cccnc1
active: [3] 17.4 µM
inactive: [1] | [2] | [4] | [5]

O=C(Nc1ccccc1)OCC(CN1CCCCC1)OC(=O)Nc1ccccc1 (stereo unspecified)
active: [1] 8.71 µM | [2] 17.4 µM | [4] 6.01 µM
inactive: [3]

CCCCCOC(=O)c1ccc(O)cc1
active: [1] 28.6 µM | [2] 36 µM | [3] 2.55 µM

Cc1ccc(C(=O)C(C)CN2CCCCC2)cc1 (stereo unspecified)
active: [1] 7.76 µM
inactive: [2] | [3] | [4] | [5]

O=C(c1ccc(O)cc1)c1ccc(O)cc1
inactive: [2] | [4]
active: [1] 39.9 µM | [3] 39.9 µM

CC(C)c1ccc2c(C(C)C)cc(C(C)C)c(S(=O)(=O)O)c2c1
active: [2] 29.2 µM
inactive: [1] | [3] | [4] | [5]

C=CC(=O)OCC(C)OCC(C)OCC(C)OC(=O)C=C (stereo unspecified)
active: [1] 3.56 µM | [2] 35.6 µM | [3] 6.33 µM | [5] 5.03 µM
inactive: [4]

CC(=O)c1ccc2c(c1)[C@H](NC(=O)c1ccc(F)cc1)[C@@H](O)C(C)(C)O2
inactive: [1] | [4]
active: [2] 33.5 µM | [3] 33.5 µM | [5] 29.9 µM

Nc1cnn([C@@H]2O[C@H](CO)[C@@H](O)[C@H]2O)c(=O)n1
inactive: [1] | [2] | [3] | [4] | [5]

CC(=O)CC(=O)c1ccccc1
inactive: [4]
active: [1] 31.9 µM | [2] 35.8 µM | [3] 40.2 µM | [5] 63.7 µM

CCOc1cc(OCC)c(C(=O)CCC(=O)O)cc1OCC
inactive: [1] | [2] | [3] | [4] | [5]

NCc1ccccc1
inactive: [1] | [2] | [4] | [5]
active: [3] 31.7 µM

S=C(S)NCCNC(=S)S
active: [1] 31.2 µM | [2] 35 µM
inactive: [3] | [4] | [5]

Oc1ccc2c(c1)OCO2
active: [1] 19.9 µM | [2] 9.95 µM | [3] 31.5 µM | [5] 22.3 µM
inactive: [4]

CCCCCOC(=O)COc1cc(N2C(=O)C3=C(CCCC3)C2=O)c(F)cc1Cl
active: [1] 25.2 µM | [2] 5.64 µM | [3] 31.7 µM | [5] 6.33 µM

N[C@H]1C(O)O[C@H](CO)[C@H](O)[C@@H]1O (stereo partly specified)
inactive: [1] | [2] | [3] | [5]

CC(C)(C)C1CCCCC1O (stereo unspecified)
inactive: [1] | [2] | [3] | [4] | [5]

COc1ccccc1OC(=O)Oc1ccccc1OC
inactive: [2] | [4] | [5]
active: [1] 9.77 µM | [3] 4.56 µM

CN1CCC(=C2c3ccccc3C=Cc3ccccc32)CC1
inactive: [2] | [3] | [5]
active: [1] 24.5 µM

Cc1ccc2c(ccc3ccccc32)c1
active: [1] 35.7 µM | [2] 35.7 µM | [3] 3.18 µM
inactive: [4] | [5]

CC[C@H](C)[C@H](N)C(=O)O
inactive: [1] | [2] | [3] | [4] | [5]

Cn1c(=O)c2c(ncn2CC(O)CO)n(C)c1=O (stereo unspecified)
inactive: [1] | [2] | [3] | [4] | [5]

COC(=O)C(C)=O
inactive: [2] | [4] | [5]
active: [1] 71.3 µM | [3] 31.9 µM

Cc1ncsc1CCO
inactive: [1] | [2] | [3] | [4] | [5]

COc1cc(C(C)(C)C)c(O)c(C(C)(C)C)c1
active: [1] 35.6 µM | [2] 22.4 µM | [3] 39.9 µM | [5] 35.6 µM

O=C(NN1CCCC1)NS(=O)(=O)c1ccc(Cl)cc1
inactive: [1] | [2] | [3] | [4] | [5]

Nc1nc(N)c2nc(CNc3ccc(C(=O)N[C@@H](CCC(=O)O)C(=O)O)cc3)cnc2n1
inactive: [1] | [2] | [3] | [4] | [5]

CCCOc1ccc2nc(NC(=O)OC)[nH]c2c1
inactive: [1] | [2] | [3] | [4] | [5]
